# Compound activity as filed in PubChem.
# rCAG binder: molecules binding r(CAG) RNA repeats. r(CAG) RNA repeat, TO-PRO-1 dye displacement fluorescence. actives 1.3% (n = 370,000). inhibition, % at 3 µM. AID 651821;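 active means inhibition above the plate cutoff, the mean of all test compounds on that plate plus 3 SD, cut at about 35% in these data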;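 further: 0% = DMSO alone and 100% = 100 µM mitoxantrone as full dye displacement; higher means more dye released from RNA so lower well fluorescence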
# MBD2 DNA inh: inhibitors of human MBD2 binding to methylated oligonucleotide | Q9UBB5 | TR-FRET | inhibition, % at 4.4 µM | actives 0.31% (n = 370,000); in the data active means inhibition above about 13%
# UHRF1 binding: UHRF1 methyl-DNA binding inhibition; UHRF1 binding to methylated oligo, TR-FRET; inhibition, % at 4.4 µM; actives 0.75% (n = 370,000); AID 687016; Q96T88; in the data active means inhibition above about 21%;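 further: UHRF1 SRA domain binding a hemimethylated CpG hairpin DNA probe; 0% = median of test compound wells and 100% = reference inhibitor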
# Target sequence (Q96T88 whole entry, looked up, the tested form may be a part): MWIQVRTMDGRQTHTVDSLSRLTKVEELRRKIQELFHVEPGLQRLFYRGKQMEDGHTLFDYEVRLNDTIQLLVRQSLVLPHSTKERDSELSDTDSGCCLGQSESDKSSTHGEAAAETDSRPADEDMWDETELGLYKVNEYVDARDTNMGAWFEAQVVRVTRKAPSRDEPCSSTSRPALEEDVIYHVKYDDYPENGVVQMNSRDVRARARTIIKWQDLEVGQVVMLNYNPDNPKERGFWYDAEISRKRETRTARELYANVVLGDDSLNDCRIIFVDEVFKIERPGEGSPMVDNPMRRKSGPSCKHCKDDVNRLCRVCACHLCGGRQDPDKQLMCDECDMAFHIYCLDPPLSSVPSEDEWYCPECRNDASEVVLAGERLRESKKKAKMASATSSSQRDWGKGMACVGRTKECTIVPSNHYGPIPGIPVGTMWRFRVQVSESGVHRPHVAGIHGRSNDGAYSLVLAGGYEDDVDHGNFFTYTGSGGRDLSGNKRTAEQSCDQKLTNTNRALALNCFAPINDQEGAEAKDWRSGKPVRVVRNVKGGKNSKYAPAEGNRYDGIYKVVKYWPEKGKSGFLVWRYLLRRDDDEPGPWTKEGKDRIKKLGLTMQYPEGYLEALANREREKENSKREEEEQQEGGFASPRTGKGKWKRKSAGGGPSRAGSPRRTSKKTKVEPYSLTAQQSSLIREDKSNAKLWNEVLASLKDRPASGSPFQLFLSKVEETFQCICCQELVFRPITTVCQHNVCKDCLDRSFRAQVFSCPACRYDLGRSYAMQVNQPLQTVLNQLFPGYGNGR
# LEDGF integ inh: blocks HIV-1 LEDGF/p75-dependent DNA integration; inhibition, % at 3.7 µM; actives 0.64% (n = 370,000); TR-FRET IN-LEDGF/p75 DNA integration, Eu/Cy5;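 active means inhibition above the screen-wide mean plus 3 SD, cut at about 13% in these data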;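 further: signal is the Cy5 over europium emission ratio at 671 and 618 nm; 0% = plate median of compound wells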
# PRMT1 inh: PRMT1 (human) inhibition, primary screen; inhibition, % at 2.79 µM; recombinant PRMT1, activity-based probe fluorescence polarization; AID 652257; actives 1.3% (n = 370,000); Q99873;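 active means inhibition above about 21% made by adding two undisclosed values, limit read from the data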
# ABHD5-PLIN5 inh: ABHD5-PLIN5 protein interaction inhibition; Q00G26+Q8WTS1; Split G. princeps luciferase complementation, luminescence, 4 h; inhibition, % at 4 µM; actives 0.78% (n = 360,000); AID 602281;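 active means inhibition above the mean inhibition across every tested compound plus 3 SD, cut at about 22% in these data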;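 further: 0% = DMSO only wells and the 100% control is not disclosed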
# * marks the source's active call; other numbers are inactive results; / = not tested or not shown. Shown are actives, neighbours in structure and some others; about 4.1% of the full set was active somewhere.
SMILES,rCAG binder,MBD2 DNA inh,UHRF1 binding,LEDGF integ inh,PRMT1 inh,ABHD5-PLIN5 inh
CCOC(=O)Nc1sc(NS(=O)(=O)c2ccccc2)nc1C,2,-2,-1,-3,1,-4
COc1cccc(N2CC(=O)Nc3c(oc4nc(-c5ccccc5)cc(C)c34)C2=O)c1,3,-2,45*,-5,6,-3
CC1=C(C#N)c2nc(N)c(C#N)c(C)c2/C1=C\c1ccc(OCC(=O)O)c(Cl)c1,47*,-5,-2,6,14,11
CCCCN1CN2Cc3ccccc3C2CS1(=O)=O (configuration not stated),2,-2,-3,0,7,/
CCOC(=O)c1cc(C)sc1NC(=O)C(c1ccccc1)c1ccccc1,5,-1,-2,-4,2,-12
Cc1ccccc1C(=O)N(C)[C@H]1C[C@H]2c3[nH]c4c(-c5ccccc5)cccc4c3CCN2C(=O)[C@H]1[C@H](C)O,7,0,-1,6,-3,/
COc1ccc(-c2ccc(-c3nc4ccc(C)cn4c3NC3CCCCC3)cc2OC)cc1,0,0,-1,3,-1,-4
O=C(Nc1ccc(F)cc1)OC1CC2CC1[C@H]1CCCCN1[C@H]2Cc1ccccc1 (some centres not stated),9,2,0,0,4,/
CC(=O)Nc1ccc(NC(=O)c2cc(-c3ccc(C)c(C)c3O)n[nH]2)cc1,-5,6,-1,0,-4,4
COc1ccccc1Cn1c(SCC(N)=O)nc2c(oc3ccccc32)c1=O,4,1,61*,-1,1,11
C#CCOCCOCCOCCNc1nc(N2CCOCC2)nc(N2CCN(C(=O)CCCCCCCCCCNC(=O)[C@@H]([C@H](C)O)n3cc(C)nn3)CC2)n1,-4,6,0,-1,4,-5
O=C(N1CCc2ccccc2C1)n1cc(C(O)(c2ccccc2)c2ccccc2)nn1,/,4,1,1,0,/
CC(C)C[C@H](NC1(C(=O)NC2CCCCC2)CCN(C)CC1)C(=O)NCC(c1ccccc1)c1ccccc1,/,3,2,2,3,/
CCc1ccc(Nc2ncc3c(n2)CC(C)(C)CC3=O)cc1,-6,-5,42*,3,-4,-1
Cc1ccccc1C(=O)Nc1c(C(=O)N(CCN(C)C)Cc2ccco2)oc2ccccc12,-9,2,0,0,-1,5
CC1CCCC(NC(=O)COC(=O)c2ccc(S(=O)(=O)N3CCOCC3)cc2)C1C (configuration not stated),-6,12,21*,-2,2,0
Cc1ccc(NC(=O)[C@H](Cc2ccccc2)NC(=O)[C@@H]2Cc3ccccc3CN2)c(C)c1,-4,13,27*,2,4,4
COc1cccc(CNC(=O)c2ccc(CS(=O)(=O)Cc3ccccc3C)o2)c1,0,5,24*,2,2,7
CCOc1ccc(NC(=O)C2CC(=O)N(CCc3ccccc3)C2)cc1OC (configuration not stated),3,-1,24*,0,-5,-5
Cc1cc(NC(=O)CN(C)C)c([N+](=O)[O-])cc1C,-3,1,42*,-4,1,1
c1cc2c(cc1C1=NNC(=NC3CC3)SC1)OCCO2,3,4,2,-2,46*,-21
CCOC(=O)c1c(NC(=O)C2CCCCC2C(=O)O)sc2c1CCCCC2 (configuration not stated),45*,-5,-1,6,2,2
Cc1cc2c(c(=O)o1)[C@@]1(C(=O)N(C)c3ccccc31)C1=C(CC(C)(C)CC1=O)O2,1,-2,5,-1,-1,/
FC(F)Oc1ccc(-c2csc(NNC3=NCCCCC3)n2)cc1,11,-2,-4,7,38*,-12
O=C(Nc1ccc(Br)cc1)c1cc(-c2ccncc2)nc2ccccc12,8,-1,1,1,0,-1
SMILES,rCAG binder,MBD2 DNA inh,UHRF1 binding,LEDGF integ inh,PRMT1 inh,ABHD5-PLIN5 inh
O=C(Cc1ccccc1)NN1C(=O)C2C(C1=O)C1C=CC2C12CC2 (configuration not stated),0,1,24*,6,0,0
COC(=O)[C@H]1[C@H](c2ccccc2)[C@H](C(=O)OC)O[C@H]1c1ccccc1,-2,0,2,4,-5,-5
COc1cccc(C(=O)/C=C/c2ccc(SC)cc2)c1,6,3,-2,2,0,23*
O=C(NC1CCCCN(Cc2cccc(C(F)(F)F)c2)C1=O)c1cccc(C(F)(F)F)c1 (configuration not stated),1,0,1,1,4,/
CCOC(=O)NC1(Nc2ccc(C)cc2)Oc2ccccc2O1,2,-6,4,3,37*,-3
O=C(Cc1c[nH]c2ccccc12)Nc1ccc(Nc2cccnc2)c(-c2cc(F)cc(F)c2)c1,13,4,-3,-5,0,/
O=C(NCc1ccco1)O[C@@H]1CC[C@@]23CCCN2C(=O)CCC[C@H]3C1,/,0,-1,0,0,/
Cc1nn(C)c(Cl)c1/C=C/C(=O)O,-4,2,0,-7,2,0
CCOC(=O)CC[C@H]1CC[C@]2(CCCN(C(=O)c3cccnc3)C2)O1,-1,0,-1,1,-1,/
C[C@@H]1CN([C@@H](C)CO)C(=O)CCCn2nncc2CO[C@H]1CN(C)C(=O)Nc1cccc2ccccc12,2,8,24*,3,8,-9
COC(=O)[C@]12C[C@H](CC(=O)NCCCN3CCCC3=O)C(=O)N(Cc3ccc4c(c3)OCO4)C1=C[C@H](COCc1ccccc1)O[C@@H]2C,2,-1,3,3,-1,/
Cc1[nH]c(=O)[nH]c(=O)c1CCSSCCc1c(C)[nH]c(=O)[nH]c1=O,1,7,3,-2,14,/
COc1ccc(OC)c(S(=O)(=O)N2CCCCC2C(=O)N2CCCN(C)CC2)c1 (configuration not stated),6,-2,1,4,-1,/
O=C(Nc1ccc(Cl)cc1)Nc1ccccc1Sc1ncc([N+](=O)[O-])s1,13,-3,-3,-2,50*,-19
Cc1ccc(O)c(CNCCNCc2cc(C)ccc2O)c1,3,1,2,-4,-2,3
NC(=O)C1CCN(C(=O)COc2cccc3ccccc23)CC1,0,-2,40*,-3,-4,7
O=C1C=C(c2cccc3c2Oc2ccccc2S3)C[C@@H](c2ccc3c(c2)OCO3)C1,7,1,-2,-3,-1,/
Cc1cccc(Sc2ccc([N+](=O)[O-])cc2[N+](=O)[O-])n1,-1,-2,28*,-2,4,-3
O=C1N=c2ccccc2=C1c1c(O)n(-c2cccc(F)c2)[nH]c1=O,20,-8,-7,-1,21*,-7
Cc1ccc(-n2[nH]c(C)c(C=Nc3cc(C)ccn3)c2=O)cc1,0,-9,-7,-4,2,-9
Cc1ccnc(-n2c(C)cc(C=O)c2C)c1,1,4,23*,4,0,5
CC(=O)Nc1ccc(/C=C2\Sc3ccccc3C2=O)cc1,3,-1,9,-5,6,-1
